From PubChem BioAssay (NCATS)
Results filed as inconclusive are left out. Where a call stands in place of a potency, no number is given. Calls of active or inactive are those of the source. Unless noted, the call rests on the fitted dose curve; in most records, active means well fitted curve in the direction sought with a large enough effect; inconclusive means small, poorly fitted or top-dose-only effect, or another doubt; inactive means no such curve, though single readings can be large; an effect the other way counts as inactive or inconclusive.

Legend:
[1] = A High-Content qHTS Against Drug Library for the Identification of Small Molecules that Inhibit DYT1 Early Onset Primary Dystonia-Associated Cell Pathology (AID 1645839; calls by dose curve; further: series mostly up to about 46 µM)
Outline: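 Readout: %pathology, the punctate EGFP-TorsinA distribution from imaging, as the primary channel and cell count as the toxicity counterscreen. HEK293 Flp-In cells expressing delE TorsinA were induced with tetracycline and treated with compound for 48 h.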

[2] = target: Cytochrome P450 2C9 (Homo sapiens) (UniProt P11712); assay: Cytochrome P450 family 2 subfamily C member 9 (CYP2C9) small molecule antagonists: luciferase biochemical (cell-free) qHTS assay (AID 1645842; active means well fitted curve in the direction sought with a large enough effect in the repeat runs; an effect the other way counts as inactive or inconclusive; further: series mostly up to about 57 µM; nearly all actives have a fitted effect of over 55% in size)
Outline: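 Luminescence, after 20 min with luciferin detection reagent, reflected CYP2C9 turnover during a 1 h NADPH-driven reaction at 37C. Enzyme-substrate mix contained 0.4% bovine serum albumin and was preincubated with compound 10 min at room temperature.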

[3] = Primary qHTS for inhibitors of nuclear receptor binding SET domain protein 2 (NSD2) in an isogenic RCH-ACV NSD2 p.E1099K mutant (9B) (AID 1645876); further: nearly all actives have a fitted effect of over 70% in size; further: potency means the concentration at half of the fitted maximal effect
[4] = Primary qHTS for inhibitors of nuclear receptor binding SET domain protein 2 (NSD2) in an RCH-ACV wild type WT cells (2C) (AID 1645877); further: nearly all actives have a fitted effect of over 70% in size; further: potency means the concentration at half of the fitted maximal effect
[5] = target: Cytochrome P450 2D6 (Homo sapiens) (UniProt P10635); assay: Cytochrome P450 family 2 subfamily D member 6 (CYP2D6) small molecule antagonists: luciferase biochemical (cell-free) qHTS assay (AID 1645840; active means well fitted curve in the direction sought with a large enough effect in the repeat runs; an effect the other way counts as inactive or inconclusive; further: series mostly up to about 57 µM; nearly all actives have a fitted effect of over 55% in size)
Outline: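 P450-Glo luminescent screen: recombinant CYP2D6 enzyme–proluciferin substrate mix preincubated with compound 10 min at room temperature, then NADPH regeneration added for 1 h at room temperature. Detection reagent added for 20 min; luciferin light read as relative luminescence units.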

[6] = target: Glutathione peroxidase 1 (Homo sapiens) (UniProt P07203); assay: Primary qHTS Assay for Inhibitors of Recombinant Selenoprotein Glutathione Peroxidase 1 (GPX1) (AID 1845191); further: nearly all actives have a fitted effect of over 65% in size
Outline: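 Recombinant GPX1 (10 nM final) was preincubated with compound for 30 min at room temperature, then reacted with 1 mM GSH, 0.5 mM CHP, 0.5 mM NADPH and 100 nM glutathione reductase; NADPH fluorescence (340/450 nm) was read at 0 and 15 min.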

Sequence of Cytochrome P450 2C9 (Homo sapiens) (P11712 whole entry, looked up): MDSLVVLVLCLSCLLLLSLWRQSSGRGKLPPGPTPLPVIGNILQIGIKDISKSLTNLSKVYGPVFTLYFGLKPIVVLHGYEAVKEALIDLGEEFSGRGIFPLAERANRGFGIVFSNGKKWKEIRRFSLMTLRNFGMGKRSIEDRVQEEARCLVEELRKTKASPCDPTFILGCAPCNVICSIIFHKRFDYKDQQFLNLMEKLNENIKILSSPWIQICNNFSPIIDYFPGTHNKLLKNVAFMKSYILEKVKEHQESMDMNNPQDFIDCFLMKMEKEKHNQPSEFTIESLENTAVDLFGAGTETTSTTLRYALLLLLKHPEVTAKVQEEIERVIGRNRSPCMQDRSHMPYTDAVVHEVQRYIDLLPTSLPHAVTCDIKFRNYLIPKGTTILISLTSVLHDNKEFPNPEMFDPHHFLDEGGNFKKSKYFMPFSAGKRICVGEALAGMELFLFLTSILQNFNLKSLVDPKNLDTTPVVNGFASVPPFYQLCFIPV
Sequence of Cytochrome P450 2D6 (Homo sapiens) (P10635 whole entry, looked up): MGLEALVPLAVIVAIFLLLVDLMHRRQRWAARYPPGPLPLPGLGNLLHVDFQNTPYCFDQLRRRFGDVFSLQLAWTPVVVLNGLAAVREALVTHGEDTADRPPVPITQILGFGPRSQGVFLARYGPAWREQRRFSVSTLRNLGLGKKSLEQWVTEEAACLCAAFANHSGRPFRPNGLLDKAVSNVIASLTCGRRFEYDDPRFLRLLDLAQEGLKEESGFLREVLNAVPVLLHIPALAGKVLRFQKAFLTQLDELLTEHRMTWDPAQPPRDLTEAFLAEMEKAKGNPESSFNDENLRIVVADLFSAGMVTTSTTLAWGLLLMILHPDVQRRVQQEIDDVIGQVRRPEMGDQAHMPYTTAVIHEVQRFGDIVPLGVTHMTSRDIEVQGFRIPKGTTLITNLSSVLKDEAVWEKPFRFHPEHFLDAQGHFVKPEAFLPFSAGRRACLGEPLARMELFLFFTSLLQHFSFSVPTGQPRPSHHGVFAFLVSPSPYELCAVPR
Sequence of Glutathione peroxidase 1 (Homo sapiens) (P07203 whole entry, looked up): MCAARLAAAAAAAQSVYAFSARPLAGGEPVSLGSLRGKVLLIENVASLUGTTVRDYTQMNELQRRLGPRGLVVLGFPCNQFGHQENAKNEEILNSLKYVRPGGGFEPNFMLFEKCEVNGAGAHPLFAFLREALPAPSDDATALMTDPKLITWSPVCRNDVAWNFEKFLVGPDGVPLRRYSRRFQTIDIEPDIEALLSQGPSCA

SMILES | Potency [1] | Potency [2] | Potency [3] | Potency [4] | Potency [5] | Potency [6]
Cc1ccccc1N=Nc1ccc(N=Nc2c(O)ccc3ccccc23)c(C)c1 | inactive | inactive | inactive | inactive | – | –
CC(=O)OCC(COC(C)=O)OC(C)=O | inactive | inactive | inactive | inactive | inactive | inactive
COC(=O)N/N=C/c1c[n+]([O-])c2ccccc2[n+]1[O-] | inactive | inactive | 23.7 µM (active) | 7.5 µM (active) | inactive | inactive
